HT1080-NT tox – qHTS for induction of synthetic lethality in tumor cells producing 2HG: qHTS for the HT-1080-NT fibrosarcoma cell line. Potency, µM (series often up to 46.1 µM), for the others: top-dose activity, negative = less viability, hits mostly cytotoxic. HT-1080-NT fibrosarcoma viability, CellTiter-Glo ATP luminescence, 48 h. 1.6% of 360,000 active. AID 686970, 2013;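 further: NT is the 2HG producing partner of a matched IDH1 knockdown line; potency means the concentration at half of the fitted maximal effect; 0% = DMSO-treated cells and -100% = media-only wells without cells; nearly all actives have a fitted effect of over 55% in size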
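750 cells/well, RPMI + 5% FBS; 2 h settle, compound pin-transfer, 48 h at 37 degrees C. CellTiter-Glo 10 min RT, luminescence. Normalized to DMSO and media-only wells.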
DT40 TDP1 no CPT – qHTS for Inhibitors of human tyrosyl-DNA phosphodiesterase 1 (TDP1): qHTS in cells in absence of CPT; 15% of 420,000 active; AID 686978, 2013; Potency, µM (series often up to 46.2 µM), without a hit: at the top dose activity change, negative = growth inhibition, most hits filed as inhibitors; DT40 Tdp1-/- hTDP1 cells, no CPT, ATP luminescence, 48 h; further: potency means the concentration at half of the fitted maximal effect; nearly all actives have a fitted effect of over 55% in size
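DT40 Tdp1-/-;hTDP1 cells, no CPT (DMSO vehicle only), 400 cells/well; compounds pin-transferred; ≥48 hr, 37 °C; CellTiter-Glo 30 min RT dark, luminescence read.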
12-LOX inh – Primary qHTS assay for inhibitors of human arachidonate 12S-lipoxygenase (ALOX12): Round 2 | purified 12hLO, xylenol orange hydroperoxide absorbance | AID 1671190, 2021 | 1.1% of 580,000 active | Polyunsaturated fatty acid lipoxygenase ALOX12 (Homo sapiens), P18054 | Potency, µM (top dose mostly 108 µM), inactives show at the highest dose activity change, negative = inhibition, actives largely listed as inhibitors; further: potency means the concentration at half of the fitted maximal effect
Target sequence (P18054 whole entry, looked up): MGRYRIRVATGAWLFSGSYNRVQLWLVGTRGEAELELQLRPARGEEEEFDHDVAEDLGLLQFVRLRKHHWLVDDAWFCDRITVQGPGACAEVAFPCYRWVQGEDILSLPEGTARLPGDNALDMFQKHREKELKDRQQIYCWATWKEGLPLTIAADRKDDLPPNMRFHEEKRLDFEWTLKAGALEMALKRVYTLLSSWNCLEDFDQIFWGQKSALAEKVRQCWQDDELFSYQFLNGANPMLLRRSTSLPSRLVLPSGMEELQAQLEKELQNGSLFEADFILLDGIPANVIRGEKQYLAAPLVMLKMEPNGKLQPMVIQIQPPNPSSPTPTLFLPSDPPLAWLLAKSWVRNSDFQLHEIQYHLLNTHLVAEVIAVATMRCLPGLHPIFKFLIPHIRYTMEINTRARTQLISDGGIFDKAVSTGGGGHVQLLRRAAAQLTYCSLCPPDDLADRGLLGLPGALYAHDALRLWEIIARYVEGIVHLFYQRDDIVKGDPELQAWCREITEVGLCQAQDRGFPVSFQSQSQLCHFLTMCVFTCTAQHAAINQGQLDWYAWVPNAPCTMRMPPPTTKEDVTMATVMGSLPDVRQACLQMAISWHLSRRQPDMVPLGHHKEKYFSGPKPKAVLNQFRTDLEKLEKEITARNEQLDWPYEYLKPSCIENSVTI
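Hydroperoxide product was detected by ferrous iron/xylenol orange as the 573 to 405 nm absorbance ratio. Arachidonic acid at 40 uM (final) was turned over for 30 min at room temperature by 150 nM human 12hLO, pH 7.0 Hepes buffer, after 15 min compound preincubation.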
HT1080 IDH1KD tx – qHTS for induction of synthetic lethality in tumor cells producing 2HG: qHTS for the HT-1080-IDH1KD cell line; AID 686971, 2013; 2% of 360,000 active; Potency, µM (highest dose often 46.1 µM), without a hit: top-dose activity, negative = toxicity, most hits filed as cytotoxic; HT-1080 IDH1 knockdown viability, ATP luminescence, 48 h;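 further: potency means the concentration at half of the fitted maximal effect; 0% = DMSO wells and -100% = cell-free medium wells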
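Viability of IDH1-knockdown HT-1080 fibrosarcoma cells was assessed by CellTiter-Glo after 48 h at 37 °C with titrated compound; concentration-effect curves were classified by fit quality and response size.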
IL1B secr inh – qHTS for Inhibitors of Inflammasome Signaling: IL-1-beta AlphaLISA Primary Screen | THP-1 LPS/ATP IL-1B secretion, AlphaLISA, 16 h; active compounds read low | activity change, % at 57.5 µM | 4.7% of 360,000 active | AID 743279, 2014; in the data active means activity change below about -50%; inconclusive means mostly about -30% to -49%
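THP-1 cells pretreated 1 hr with compounds (up to 57.5 uM final), then stimulated with LPS (250 ng/mL final) plus ATP (1.25 mM final); secreted IL-1B measured by AlphaLISA after 16 hr, decreased signal indicating inhibition.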
TDP1 cell CPT – qHTS for Inhibitors of human tyrosyl-DNA phosphodiesterase 1 (TDP1): qHTS in cells in presence of CPT; AID 686979, 2013; chicken DT40 Tdp1-/-;hTDP1 cells + 20 nM CPT, ATP luminescence, 48 h; 12% of 420,000 active; Potency, µM (series often up to 46.2 µM), inactives show at the highest dose activity change, negative = growth inhibition, hits mostly inhibitors; further: potency means the concentration at half of the fitted maximal effect; nearly all actives have a fitted effect of over 55% in size
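Chicken DT40 Tdp1-/- cells complemented with human TDP1, 400 cells/well, exposed to compounds plus 20 nM camptothecin for at least 48 h at 37 C; viability read as ATP content by CellTiter-Glo luminescence.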
Active calls of the source: *; i = inactive; ? = inconclusive; / = no result given; [ ] = another dose, or the depositor's remark. The full list was thinned out, with hits kept by preference. Unless noted, the call rests on the fitted dose curve; in most records, active means well fitted curve in the direction sought with a large enough effect; inconclusive means small, poorly fitted or top-dose-only effect, or another doubt; inactive means no such curve, though single readings can be large; an effect the other way counts as inactive or inconclusive. Unless noted, on the % scale 0 is the no-effect control and ±100 the full control effect.

SMILES | HT1080-NT tox | DT40 TDP1 no CPT | 12-LOX inh | HT1080 IDH1KD tx | IL1B secr inh | TDP1 cell CPT
CCc1nc(N)nc(N)c1-c1ccc(Cl)c(N=[N+]=[N-])c1 | ? | 1.8µM* | ? | 2.9µM* | -3 | 5.2µM*
Cc1ccc(CNC(=O)Cc2c[nH]c3ccccc23)cc1 | / | / | -4% | / | / | /
Cc1ccccc1C(=O)Nc1ccc(N2CCN(C(=O)c3ccco3)CC2)cc1 | 14% | ? | -5% | 5% | ? | -16%
O=C(C1CCC1)N1CCOc2ccc(CN3CCc4ccccc4C3)cc2C1 | / | / | 47% | / | / | /
CN(C)CCN(C(=O)c1ccc(S(=O)(=O)N(C)c2ccccc2)cc1)c1nc2cc3c(cc2s1)OCCO3 | 28% | ? | 0% | 14% | 7 | -13%
O=C(C1CCC(CNS(=O)(=O)c2ccccc2)CC1)N1CCCCC1 (stereo unspecified) | -5% | -16% | 0% | -4% | 32 | 0%
CC(C)CCNC(=O)C1CCCN(S(=O)(=O)c2ccc3c(c2)CC(C)N3C(=O)C2CC2)C1 (stereo unspecified) | -5% | -27% | 53% | -11% | -55* | ?
C[C@@H]1CN([C@@H](C)CO)S(=O)(=O)c2ccc(Br)cc2O[C@H]1CN(C)C(=O)C1CCC1 | 6% | 16µM* | -5% | -8% | -17 | ?
CC(=O)Nc1ccc(NC(=O)c2sc3nc4n(c(=O)c3c2C)CCCCC4)cc1 | 0% | 10µM* | -28% | -15% | -8 | 12µM*
CCNC(=O)c1cccc(Nc2nc(CN3CCOCC3)nc3sc4c(c23)CCCC4)c1 | / | / | 40% | / | / | /
Cc1ccc(N2CC(c3nc(-c4cccs4)no3)CC2=O)cc1C (stereo unspecified) | / | / | 7% | / | / | /
CC(=O)Nc1ccc(-c2c(-c3ccccc3)ncn2Cc2ccnc(C)c2)cc1 | / | / | 2% | / | / | /
Clc1cc(Br)ccc1OCCCNCc1ccccc1 | 23µM* | ? | ? | ? | -101* | 21µM*
N#CC1=C(N)Oc2c(ccc3ccccc23)C1c1ccc2c(c1)OCO2 (stereo unspecified) | / | / | 1% | / | / | /
COc1ccc(N(C(C)C(=O)NCc2ccc(Cl)cc2Cl)S(C)(=O)=O)cc1 (stereo unspecified) | / | / | -11% | / | / | /
Nc1ccc2oc3ccc(N)cc3c(=O)c2c1 | -3% | -7% | -3% | 3%[9.24 µM] | -73* | 4%
Cn1nccc1CN1CCC(N2CCOCC2=O)CC1 | / | / | 9%[12.5 µM] | / | / | /
Cc1cc(C)cc(Cn2c(C)c(C(=O)N(C)Cc3ccc(F)cc3)sc2=O)c1 | -26% | ? | 2% | ? | -28 | ?
Cc1nc2c(OCc3cc(Cl)cc(Cl)c3)cccn2c1N(C)C(=O)CCC1CCCC1 | ? | ? | ? | ? | -67* | ?
CC(C(=O)N1CCCCC1)N1CCN(S(=O)(=O)c2ccc(Cl)cc2)CC1 (stereo unspecified) | -3% | -1% | 1µM* | -3% | -6 | 0%
CC(C)N(Cc1ccccc1)C(=O)CCc1ccccc1 | -2% | ? | -6% | 3% | -24 | 15µM*
COc1ccc(C2Nc3ccccc3C(=O)N2Cc2ccco2)cc1COc1c(C)cccc1C (stereo unspecified) | / | 5µM* | / | / | / | 2.5µM*
